PubChem BioAssay AID1851 (National Center for Advancing Translational Sciences (NCATS), 2009)
The whole screen tested about 16,000 compounds, of which about 2,600 (16%) were called active. About 20% were inconclusive and are not listed. These entries were drawn from the full list. A number with no mark means an inactive call. Calls come from the whole dose curve; as a rule, active = well fitted curve in the direction sought with a large enough effect; inconclusive = small, poorly fitted or top-dose-only effect, or effect the other way; inactive = no such curve, though single readings can be large or run the other way.

What follows are compounds tested against Cytochrome P450 2D6 (Homo sapiens) (UniProt P10635) (assay: Cytochrome panel assay with activity outcomes). Conditions: recombinant CYP, pro-luciferin dealkylation, luminescence, p450-cyp2d6; series mostly up to 57.1 µM; activity, negative = inhibition: at the top concentration.
Sequence of Cytochrome P450 2D6 (Homo sapiens) (P10635 whole entry, looked up): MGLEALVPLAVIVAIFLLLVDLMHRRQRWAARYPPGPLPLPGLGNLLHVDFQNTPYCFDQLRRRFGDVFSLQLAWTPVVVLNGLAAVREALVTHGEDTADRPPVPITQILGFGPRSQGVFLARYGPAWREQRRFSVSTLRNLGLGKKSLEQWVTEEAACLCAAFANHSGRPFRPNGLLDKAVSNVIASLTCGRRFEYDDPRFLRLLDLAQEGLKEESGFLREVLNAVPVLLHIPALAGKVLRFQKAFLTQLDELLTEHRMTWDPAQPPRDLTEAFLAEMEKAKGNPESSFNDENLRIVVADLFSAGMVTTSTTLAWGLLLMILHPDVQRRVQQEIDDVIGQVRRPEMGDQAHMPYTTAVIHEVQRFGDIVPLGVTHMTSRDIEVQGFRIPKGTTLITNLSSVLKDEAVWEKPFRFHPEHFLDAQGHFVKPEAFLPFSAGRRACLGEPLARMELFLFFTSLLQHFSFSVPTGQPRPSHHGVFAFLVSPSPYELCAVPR
% is set by controls: 0 for no effect and ±100 for the full control effect.

Row | SMILES | activity, negative = inhibition | AC50
1 | O=C(NCc1ccco1)c1cc(C(=O)C2CCCCC2)c[nH]1 | -6.41% | –
2 | N#Cc1cccc(NC(=O)N2CC3(CCN(C(=O)c4cnccn4)CC3)C2)c1 | -5.46% | –
3 | N#CCCSC(=S)[C@H]1CCCC1=N | -9.64% [at 11.4 µM] | –
4 | O=C(c1ccco1)N1CCC2(CC1)CN(c1ccccc1)C2 | -1.67% | –
5 | O=C1CC(N(O)C2CC(=O)N(Cc3ccccc3)C2=O)C(=O)N1Cc1ccccc1 (centres undefined) | -14.7% | –
6 | N#C/C(=C\Nc1ccccn1)C(=O)c1ccco1 | -1.48% [at 11.4 µM] | –
7 | COc1ccc(-c2cc(C(=O)Nc3cc(OC)c(OC)c(OC)c3)no2)cc1OC | -1.21% | –
8 | O=[N+]([O-])c1ccc(C=Nc2ccc(Cl)cc2Cl)s1 | -27.5% | –
9 | O=C(O)c1cccc2cccc(-c3cccc4cccc(C(=O)O)c34)c12 | -12.7% [at 11.4 µM] | –
10 | COc1ccccc1NC(=O)CCc1c(C)[nH]c(=O)c(C#N)c1C | -20.1% | –
11 | O=C(NNC(=O)c1cc2cc3ccccc3nc2s1)c1cccc(C(F)(F)F)c1 | 5.7% | –
12 | C[C@H]1CC(C)(C)C[C@@](OCCN2CCCCC2)(c2ccccc2)C1 | – | 0.631 µM (active)
13 | COc1ccccc1CNc1nc(-c2ccc(N(C)C)cc2)nc2ccccc12 | – | 10 µM (active)
14 | CC(C)c1ccccc1S(=O)c1ccccc1C(C)(C)O (centres undefined) | -12.8% [at 11.4 µM] | –
15 | COc1cccc(Cn2c(=O)c(CCc3ccccc3)nc3cnc(OC)nc32)c1 | -7.48% | –
16 | O=c1c2ccc(Cl)cc2nc(-c2cccc(C(F)(F)F)c2)n1O | -2.94% | –
17 | C[C@H](Nc1ncnc2sc3c(c12)CCC3)C(=O)O | 0.707% | –
18 | COC(=O)C1=C(NC(=O)c2cccc(OC)c2)CCS1 | -19.5% | –
19 | O=C1C=C(Nc2ccc(Cl)cc2)CC(c2ccc(Cl)cc2)C1 (centres undefined) | – | 8.91 µM (active)
20 | CCOC(=O)c1c(O)[nH]c(=O)c(CC)c1C | -17.9% [at 11.4 µM] | –
21 | Nc1cc2c(nc3c4ccccc4c(N)cc3[n+]2-c2cccc3ccccc23)c2ccccc12 (tested in a mixture with another compound) | – | 1.58 µM (active)
22 | COC(=O)C1CSC(C(=O)OC)N1C(=O)Nc1c(C)cccc1C (centres undefined) | – | inactive
23 | O=C(Nc1ccccc1N1CCN(C(=O)c2ccc(Cl)cc2)CC1)c1cc(Br)ccc1Cl | -24.3% | –
24 | CC(=O)c1ccc(N2CCC(c3cc(-c4ccc(Cl)cc4Cl)n[nH]3)CC2)c([N+](=O)[O-])c1 | -14.1% | –
25 | Cc1ccc(C(=O)NCC2CCCO2)cc1N1CCCC1=O (centres undefined) | -3.42% | –

Row | SMILES | activity, negative = inhibition | AC50
26 | O=C(Nc1ccccc1)N1CCCC(c2nc(-c3ccc(F)cc3)no2)C1 (centres undefined) | -28.6% | –
27 | Nc1cccc(OCc2nc(N)nc(N)c2-c2ccc(Cl)cc2)c1 | -14.7% [at 11.4 µM] | –
28 | Cn1c(=O)cc(SCC(=O)NCCN2CCN(c3ccccc3F)CC2)c2cc(Cl)ccc21 | – | 14.1 µM (active)
29 | O=S(=O)(c1ccc(Br)cc1)N1CCN(S(=O)(=O)c2ccc(Br)cc2)CC1 | -1.87% [at 11.4 µM] | –
30 | O=C(CNC(=O)c1ccco1)OCc1c(F)cccc1Cl | -19.8% | –
31 | CC(C)CCN1CC(C(=O)N2CCN(c3ccc(F)cc3)CC2)CC1=O (centres undefined) | -1.61% | –
32 | CN(C)[C@H]1C(=O)C(C(=O)NCN2CCCC2)=C(O)[C@]2(O)C(=O)C3=C(O)c4c(O)cccc4[C@](C)(O)[C@H]3C[C@H]12 | -10.6% [at 11.4 µM] | –
33 | c1ccc(C(c2ccccc2)N2CCC3(CCNCC3)CC2)cc1 | -18.5% | –
34 | O=C1CSC2(CCN(CCCN3c4ccccc4Sc4ccc(Cl)cc43)CC2)N1 | – | 0.631 µM (active)
35 | CC(=O)c1cc(C)ccc1OC(=O)CCN1C(=O)C2C3c4ccccc4C(c4ccccc43)C2C1=O (centres undefined) | -6.66% | –
36 | CS(=O)(=O)Nc1ccc([N+](=O)[O-])cc1Oc1ccccc1 | -0.21% [at 25.6 µM] | –
37 | Cc1ccc(C(=O)O)cc1N1C(=O)c2cccc3cc(Br)cc(c23)C1=O | 2.76% | –
38 | CCCc1nnc(NC(=O)C(CC)OC(=O)c2cc(C)nc3ccccc23)s1 (centres undefined) | -10.4% | –
39 | COc1ncc2nc(-c3ccc(Cl)cc3)c(=O)n(-c3ccccc3)c2n1 | -2.38% | –
40 | CCCCCCCCCCCCCCSCC(=O)O | 13.5% | –
41 | O=C(CN1CCN(S(=O)(=O)c2ccccc2)CC1)NC(=O)NCc1ccccc1 | 30.7% | –
42 | O=C(COC(=O)c1cccnc1Cl)c1ccccc1 | -6.36% | –
43 | Brc1ccc(/C=C/C=N/Nc2nc3ccccc3s2)cc1 | 15.1% | –
44 | CN1CCN(C2CC(=O)N(Cc3ccc(N4CCCC4=O)cc3)C2=O)CC1 (centres undefined) | 2% | –
45 | Nc1ncnc2c1nc(-c1ccccc1)n2[C@H]1O[C@@H](CO)[C@@H](O)[C@H]1O | 11.6% [at 11.4 µM] | –
46 | C=CCNC(=O)c1ccc(Cn2c(=S)[nH]c3cc4c(cc3c2=O)OCO4)cc1 | 8.13% | –
47 | CN1CCN(c2ncc3nc(-c4cccc(C#N)c4)c(=O)n(C)c3n2)CC1 | -2% | –
48 | COc1ccccc1-c1cc(Nc2ccn[nH]2)ncn1 | -4.03% | –
49 | CCn1c(C)cc(/C=C2\NC(=O)N(Cc3ccc(Cl)cc3)C2=O)c1C | 4.67% | –
50 | CN(C)c1ccc(-c2cc(-n3ccnc3)ncn2)cc1 | – | 7.94 µM (active)

Row | SMILES | activity, negative = inhibition | AC50
51 | CCc1cc2c(nc1CC)CCN(CC/C(C)=N/OC[C@@H](C)[C@H](OCc1ccccc1)C(C)C)C2 | -10.6% [at 11.4 µM] | –
52 | O=S(=O)(O)[C@@H](CO)c1ccccc1 (tested in a mixture with another compound) | 14% [at 11.4 µM] | –
53 | O=C(CCN1C(=O)/C(=C/c2cccc(Br)c2)SC1=S)NNC(=O)c1cccnc1 | -8.93% | –
54 | Cc1c(NC(=O)C23CC4CC(CC(C)(C4)C2)C3)c(=O)n(-c2ccccc2)n1C | 10.1% | –
55 | CCOC(=O)Cc1csc(NC(=O)c2ccc(S(=O)(=O)N3CCCCC3)cc2)n1 | 1.88% | –
56 | CC(C)(C)Cn1nc(-c2ccc(Cl)cc2)c2c(N)ncnc21 | 11.5% | –
57 | Cc1cc(O)c(/C=N/Nc2cccc(Cl)c2)c(=O)o1 | – | 0.158 µM (active)
58 | Cc1ccc(OCCCC(=O)Nc2ccccc2C(F)(F)F)cc1 | -17.2% | –
59 | Cc1ccc(-n2ccnc2SCC(=O)N(CC(C)C)C2CCS(=O)(=O)C2)c(C)c1 (centres undefined) | -6.08% | –
60 | CC(C)n1c(N2CCN(C(=O)Nc3ccccc3)CC2)nc2ccccc21 | -28.3% | –
61 | Oc1cccc2ccc(SSc3ccc4cccc(O)c4n3)nc12 | -0.179% [at 11.4 µM] | –
62 | COc1ccc(-n2c(=O)c(-c3cc(F)cc(F)c3)nc3cnc(N4CCNCC4)nc32)cc1 | 9.29% | –
63 | CCC(C)NC(=O)C1CC(c2ccc(OC)cc2)=NO1 (centres undefined) | -15.5% | –
64 | CCCS(=O)(=O)N1CCCC(C(=O)NCCCN2CCN(c3cccc(Cl)c3)CC2)C1 (centres undefined) | – | 5.62 µM (active)
65 | CC(Oc1ccc(Cl)cc1)C(=O)/C=C/N(C)C (centres undefined) | 5.98% | –
66 | COc1ccc(Oc2ncc3nc(-c4cn(C)c5ccccc45)c(=O)n(C)c3n2)cc1 | 0.352% | –
67 | COc1ccc(CNCCC(c2ccc(OC(C)C)cc2)C(C)C)cc1OC (centres undefined) | – | 0.251 µM (active)
68 | Cc1ccc(/S(C)=N/S(=O)(=O)c2ccc(C)cc2)cc1 (centres undefined) | -12.1% | –
69 | CN1CCCN(C)C1c1cc([N+](=O)[O-])ccc1O | -9.66% [at 11.4 µM] | –
70 | COC(=O)[C@@]1(Cc2ccc(F)cc2)[C@@H]2[C@@H](CC(=O)[C@H]2CC(=O)C(=O)N(C)C)CN1C(=O)c1ccccc1 | 1.19% | –
71 | C[C@@H]1c2ccccc2CN1CC1=NCCN1 | -9.96% | –
72 | Cc1ncc([N+](=O)[O-])n1CCOC(=O)NC(NCc1ccccc1)C(Cl)(Cl)Cl (centres undefined) | -19.7% | –
73 | N#Cc1cccc(NC(=O)N2CC3(CCN(C(=O)c4ccco4)CC3)C2)c1 | -5.53% | –
74 | COCCn1c(=O)cnc2cnc(Oc3ccc(OC)cc3)nc21 | -4.11% | –
75 | O=c1[nH][nH]c(=S)c(=O)[nH]1 | 0.16% [at 11.4 µM] | –

Row | SMILES | activity, negative = inhibition | AC50
76 | O=C(c1cc(C(F)(F)F)cc(C(F)(F)F)c1)N1CCC2(CCN(Cc3ccccc3)CC2)CC1 | -13.2% | –
77 | CC(C)(C)N(NC(=O)Nc1ccc(Cl)c(Cl)c1)C(=O)c1ccccc1 | – | 28.2 µM (active)
78 | Cc1cccc(NC(=S)NC(=O)CCc2ccccc2)c1 | -17.4% | –
79 | CN(C)C(=C(C#N)C#N)N1CCN(c2ccc(Cl)c(Cl)c2)CC1 | – | 1.12 µM (active)
80 | O=C(N=NC(=O)c1ccc2c(O)n(C3CCCCC3)c(O)c2c1)c1cccnc1 | 15.3% | –
81 | CCCOc1ccc(OCCNC2CCCC2)cc1 | – | 1.26 µM (active)
82 | CCOC(=O)c1c(NC(=S)Nc2ccccc2)sc2c1CCN(CCc1ccccc1)C2 | – | 0.0708 µM (active)
83 | N#Cc1c(-c2ccccc2)cc(-c2ccccc2)nc1SCc1nnc(-c2ccccc2)o1 | 27.3% | –
84 | CCNc1nc(NCC)nc(ON=C(C)C)n1 | 4.81% | –
85 | Cc1nc2c(c(-c3ccccc3)c1C#N)C(=O)c1ccccc1-2 | 15.6% | –
86 | COc1cc(C2C(C(=O)c3cccs3)=C(O)C(=O)N2Cc2ccco2)cc(OC)c1OC (centres undefined) | 17.7% | –
87 | Cc1ccc2cc(C(=O)O)c(C)nc2c1 | 14.1% | –
88 | COn1c(SCc2cccc(Cl)c2)nc2ccccc2c1=O | – | 0.891 µM (active)
89 | c1coc(CN2CCN(C(c3cccs3)c3nnnn3C3CCCC3)CC2)c1 (centres undefined) | – | 1.26 µM (active)
90 | CN1CCN(c2ncc3nc(-c4cccs4)c(=O)n(Cc4cccs4)c3n2)CC1 | -8.7% | –
91 | O=C(/C=C\c1ccc(O)c(O)c1)O[C@@H](Cc1ccc(O)c(O)c1)C(=O)O | 7.2% | –
92 | Cc1ccc(C2CC(C(F)(F)F)n3nc(C(=O)NCCN4CCOCC4)cc3N2)cc1 (centres undefined) | 0.576% | –
93 | COC(=O)c1cc(=O)n(C2CC2)c(=NC2CC2)s1 | -4.17% | –
94 | O=S(=O)(c1cnccc1N1CCN(CCO)CC1)N1CCCC1 | 10% [at 11.4 µM] | –
95 | CCC/C=C(\CCC)C(NS(=O)(=O)c1cccs1)c1ccc(C(=O)OC)cc1 (centres undefined) | – | 6.31 µM (active)
96 | CCn1cc(C(=O)N/N=C(/C)c2ccc(F)cc2)c(=O)c2cc(F)c(N3CCCC3)cc21 | -16.1% | –
97 | CC(C)NC(=O)N1CC2(CCN(C(=O)c3cc(C(F)(F)F)cc(C(F)(F)F)c3)CC2)C1 | – | 0.251 µM (active)
98 | CC[C@H](CN(C)C)C(=O)c1ccco1 | -4.86% [at 11.4 µM] | –
99 | CCOC(=O)c1c(C)c(C)n2c1NC(=O)C2 | -4.83% [at 11.4 µM] | –
